# Inconclusive results are not listed. Entries that show only a call come without a potency. Active and inactive are the calls of the source. Calls come from the whole dose curve; as a rule, active = well fitted activation curve with a large enough effect in the signal ratio in the repeat runs, with a control signal flat (not every such curve was filed as active); inconclusive = weak or mixed curves, or effect the other way; inactive = no such curve, though single readings can be large or run the other way; the % refers to the signal ratio.
# Molecular target: Androgen receptor (Homo sapiens) (UniProt P10275)
# Assay: qHTS assay to identify small molecule agonists of the androgen receptor (AR) signaling pathway (AID 743036)
# Details: HEK293 AR-UAS-bla GripTite, beta-lactamase FRET ratio, 16 h; series mostly up to 62.4 µM
# Text: U.S. Tox21 Program National Center for Advancing Translational Sciences [NCATS] NIH Chemical Genomics Center [NCGC] U.S. Environmental Protection Agency [EPA] National Institutes of Environmental Health Sciences [NIEHS] National Toxicology Program [NTP] U.S. Food and Drug Administration [FDA] Tox21 Assay Overview: Androgen receptor (AR), a nuclear hormone receptor, plays a critical role in AR-dependent prostate cancer and other androgen related diseases. Endocrine disrupting chemicals (EDCs) and their interactions with steroid hormone receptors like AR may cause disruption of normal endocrine function as well as interfere with metabolic homeostasis, reproduction, developmental and behavioral functions. To identify the compounds that activate AR signaling, GeneBLAzer AR-UAS-bla-GripTite cell line (Invitrogen, Carlsbad, CA, USA) containing a beta-lactamase reporter gene under the control of an Upstream Activator Sequence (UAS) stably integrated into HEK293 cells was used to screen the Tox21 10K compound library.
# Tox21 Assay Protocol Summary: AR-bla cells were dispensed at 2,000 cells/6 uL/well of assay medium into black wall/clear-bottom 1536-well plates using a Multidrop Combi (ThermoFisher Scientific, Waltham, MA) dispenser. After the assay plates were incubated at 37C and 5% CO2 for 4 h, 23 nL of compounds dissolved in DMSO, positive controls or DMSO only was transferred to the assay plate by a Pintool station (Kalypsys, San Diego, CA). The plates were incubated at 37C and 5% CO2 for 16 h. Then 1 uL of LiveBLAzerTM B/G FRET substrate was added using a Bioraptr Flying Reagent Dispenser (FRD) workstation (Beckman Coulter, Indianapolis, IN, USA). The plates were incubated at room temperature for 2 h, and fluorescence intensity was measured by an Envision plate reader (PerkinElmer, Shelton, CT).
# Potency is the fitted concentration of half-maximal effect.
# Androgen receptor (Homo sapiens), sequence (P10275 whole entry, looked up): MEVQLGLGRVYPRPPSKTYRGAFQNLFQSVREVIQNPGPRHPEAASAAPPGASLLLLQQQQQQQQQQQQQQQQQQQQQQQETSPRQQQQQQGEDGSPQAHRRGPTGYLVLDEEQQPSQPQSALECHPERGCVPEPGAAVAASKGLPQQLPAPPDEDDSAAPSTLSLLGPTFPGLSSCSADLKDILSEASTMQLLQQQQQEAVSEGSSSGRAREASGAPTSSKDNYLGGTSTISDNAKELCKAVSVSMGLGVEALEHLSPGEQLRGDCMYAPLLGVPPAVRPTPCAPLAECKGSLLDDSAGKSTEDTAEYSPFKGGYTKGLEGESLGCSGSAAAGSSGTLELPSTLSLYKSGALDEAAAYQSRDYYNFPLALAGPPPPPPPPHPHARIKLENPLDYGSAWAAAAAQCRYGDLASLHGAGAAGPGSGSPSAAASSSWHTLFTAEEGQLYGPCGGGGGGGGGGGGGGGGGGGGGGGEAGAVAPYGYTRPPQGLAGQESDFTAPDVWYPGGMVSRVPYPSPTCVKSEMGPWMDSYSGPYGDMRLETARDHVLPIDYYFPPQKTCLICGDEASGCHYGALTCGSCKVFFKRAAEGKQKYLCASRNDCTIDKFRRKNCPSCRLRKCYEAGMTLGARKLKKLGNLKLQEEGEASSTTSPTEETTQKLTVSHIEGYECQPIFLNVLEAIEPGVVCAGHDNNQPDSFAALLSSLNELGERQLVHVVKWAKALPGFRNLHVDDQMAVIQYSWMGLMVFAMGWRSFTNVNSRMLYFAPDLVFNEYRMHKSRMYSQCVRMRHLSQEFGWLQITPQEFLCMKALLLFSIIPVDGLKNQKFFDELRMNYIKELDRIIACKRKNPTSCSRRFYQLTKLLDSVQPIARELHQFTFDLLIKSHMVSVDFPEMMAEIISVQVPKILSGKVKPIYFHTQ
SMILES,Potency,activation
CNCCCN1c2ccccc2CCc2ccccc21,inactive,–
OCCNCc1ccccc1,inactive,–
c1ccc(-c2ccccn2)nc1,inactive,–
C[C@@H]1C[C@H]2O[C@@]3(O[C@@H]2C(C)(C)O)[C@H](O)[C@@]2(C)[C@@H]4CC[C@H]5C(C)(C)[C@@H](O[C@@H]6OC[C@@H](O)[C@H](O)[C@H]6O)CC[C@@]56C[C@@]46CC[C@]2(C)[C@@H]13,inactive,–
C=C1C(=C/C=C2\CCC[C@]3(C)[C@@H]([C@H](C)/C=C/[C@@H](O)C4CC4)CC[C@@H]23)C[C@@H](O)C[C@@H]1O,inactive,–
CC(COCCO)OCCO (stereo unspecified),inactive,–
O=C(O)CNCC(=O)O,–,-0.671% [at 6.9 µM] (inactive)
CC(C)CC(=O)C1C(=O)c2ccccc2C1=O,inactive,–
Cc1cccc(Nc2ccccc2)c1,inactive,–
Nc1ccc(N)c2c1C(=O)c1ccccc1C2=O,inactive,–
CN(C)c1ccc(C(c2ccccc2)c2ccc(N(C)C)cc2)cc1,inactive,–
CCOC(=O)COC(=O)c1cc(Oc2ccc(C(F)(F)F)cc2Cl)ccc1[N+](=O)[O-],inactive,–
Cc1cc(N)c2cc(NC(=O)Nc3ccc4nc(C)cc(N)c4c3)ccc2n1,inactive,–
CN1CCN(C(c2ccccc2)c2ccccc2)CC1,inactive,–
OC(CN1CCC(Cc2ccc(F)cc2)CC1)c1ccc(Cl)cc1 (stereo unspecified),inactive,–
O=CC1CC=CCC1 (stereo unspecified),inactive,–

SMILES,Potency,activation
O=C1OC(CN2CCOCC2)CN1/N=C/c1ccc([N+](=O)[O-])o1 (stereo unspecified),inactive,–
CCCn1cnc2c1c(=O)n(CCCCC(C)=O)c(=O)n2C,inactive,–
Cc1nn(C)c(Oc2ccccc2)c1/C=N/OCc1ccc(C(=O)OC(C)(C)C)cc1,inactive,–
CCCCCCCCCc1ccc(OCCOCCO)cc1,inactive,–
O=[N+]([O-])c1ccc(NCCO)c(OCCO)c1,inactive,–
CCCCCCCCCCCCCCCCOS(=O)(=O)O,inactive,–
Nc1cccc([N+](=O)[O-])c1,inactive,–
NCCCN1CCOCC1,inactive,–
CCCCCC[C@@H](O)C/C=C\CCCCCCCC(=O)OC,inactive,–
COC(=O)C1=C(C)NC(COC(N)=O)=C(C(=O)OC(C)C)C1c1cccc(Cl)c1Cl (stereo unspecified),10.7 µM (active),–
CCO[C@H](Cc1ccc(OCCc2ccc(OS(C)(=O)=O)cc2)cc1)C(=O)O,inactive,–
NCc1ccccc1Sc1ccccc1CO,inactive,–
CC(=O)NO,inactive,–
COc1cc(C(=O)OCCCN2CCCN(CCCOC(=O)c3cc(OC)c(OC)c(OC)c3)CC2)cc(OC)c1OC,inactive,–
CN1CCC(=C2c3ccccc3Sc3ccccc32)CC1,inactive,–
